Reference: PubChem BioAssay AID489042 (NMMLSC, 2010)
A number with no mark means an inactive call. Activity calls are given as the source filed them. Cut-off read from the data, not from the text of the source: active = inhibition score above about 11; inactive = the rest.

Assay: yeast proliferation inhibition, dose response, BY4741, OD595, 24 h (AID 489042)
Details: S. cerevisiae BY4741 growth, flow cytometer event count, 7 d (AID 449753), active compounds read high

SMILES | inhibition score
C[C@]12CCC3C(CC[C@H]4C[C@H](O)CC[C@]34C)C1CCC2=O (stereo not given in full) | 0
C=C1C(O)[C@@H]2O[C@]3(CC[C@H](/C=C/C(C)[C@@H]4CC(C)=CC5(O[C@H](C[C@@](C)(O)C(=O)O)CCC5O)O4)O3)CC[C@H]2O[C@@H]1C(O)CC(C)[C@H]1OC2(CCCCO2)CCC1C (stereo not given in full) | 11 (active)
CC(=O)O[C@H]1CCC2C3CC[C@H]4[C@@H](O)[C@H](O)CC[C@]4(C)C3CC[C@@]21C (stereo not given in full) | 0
OCC[n+]1c2ccccc2nc2ccc(N3CCOCC3)cc21 | 0
Cn1c(O)c(C(=Nc2ccc(F)cc2)c2ccccc2Cl)c(=O)n(C)c1=O | 0
CNc1ccc2nc3ccccc3[n+](C)c2c1 | 0
Cn1c(=O)[nH]c2nncnc2c1=O | 0
C[C@]12CCC3C(CC[C@H]4C[C@@H](O)CC[C@]34C)C1CC[C@@H]2OC(=O)[C@H](N)CCCCN (stereo not given in full) | 0
C[C@]12CCC3C(CC[C@H]4C[C@@H](O)CC[C@]34C)[C@H]1CC[C@H]2O (stereo not given in full) | 0
C[n+]1c2ccccc2nc2ccc(NCCO)cc21 | 0
C[C@]12CCC3C(CC[C@H]4C[C@H](O)CC[C@]34C)C1C[C@@H](CCCCl)[C@@H]2O (stereo not given in full) | 0
Nc1cc2nc3ccccc3nc2cc1N | 0
C#C[C@]1(O)[C@H](O)CC2C3CC[C@H]4C[C@@H](O)CC[C@]4(C)C3CC[C@@]21C (stereo not given in full) | 0
O=c1[nH]c(O)c(C=Nc2ccc(F)c(Cl)c2)c(=O)[nH]1 | 0
Oc1cccc2nc3ccccc3nc12 | 0
